Hits are enriched below; roughly 2% of the tested compounds scored in any of these assays.
CF NFkB block: inhibitors of cystic fibrosis induced NF-kB; hit rate 0.86% among 360,000; KKLEB NF-kB-GFP reporter, PAF-induced, GFP fluorescence overnight; AID 588850; inhibition, % at 5 µM;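 active = at least 50% inhibition at 5 µM, scaled per plate between neutral and stimulator controls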;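 note: PAF is a Pseudomonas aeruginosa culture filtrate used as stimulus; plate controls were PAF-stimulated DMSO wells for no effect and unstimulated DMSO wells for full effect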
LGR2 inh: Drosophila LGR2 receptor signaling inhibition. HEK293 LGR2, CRE-luciferase, bursicon-stimulated, 4 h. inhibition, % at 9.99 µM. hit rate 0.35% among 380,000;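 active = drop in luminescence signal, shown as inhibition above about 50% in the replicate tests, limit read from the data, passing the limit was not always enough; inconclusive = probably only some replicates passing the limit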;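 note: agonist challenge used bursicon conditioned medium at about half maximal strength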
EWS-Fli block: inhibitors of EWS/Fli oncoprotein transcriptional activity. A673 NR0B1-luciferase reporter, viability-normalised. inhibition, % at 12.6 µM. hit rate 0.67% among 350,000;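 active = mean inhibition of at least 50% after viability correction, with every replicate also passing that limit; inconclusive = mean reaches 50% but only one of two replicates passes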;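 note: firefly luciferase signal divided by Alamar Blue viability fluorescence both relative to DMSO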
KKLEB cytotox: CF airway cell cytotoxicity counter-screen; KKLEB CF airway cells viability, ATPlite luminescence, overnight; stronger effect = lower value; cells stimulated with P. aeruginosa culture filtrate; activity change (cytotoxicity), % at 5 µM; hit rate 0.36% among 360,000;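 active = corrected activity change at or below -50% at 5 µM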
Shn3 inh set2: Schnurri-3 reporter inhibition in Clone20 osteoblasts; inhibition, % at 12.5 µM; Clone20 osteoblast Shn3 3'UTR firefly luciferase, 24 h; hit rate 0.52% among 360,000;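 active = mean inhibition of at least 75% with every replicate also reaching 75%; inconclusive = mean inhibition at least 75% but some replicate below; inactive = mean inhibition below 75%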;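 note: 0% = median of neutral control wells and 100% = pilot-screen positive control compound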
PAX8 inh HTS: lowers PAX8-driven luciferase in RMG-I cells; RMG-I TPO-luciferase reporter, SteadyGlo, 24 h; inhibition, % at 12.6 µM; hit rate 1.2% among 360,000;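 active = mean replicate inhibition at least 60% with every replicate also reaching 60%; inconclusive = only one of the two criteria is met; inactive = mean below 60% and not all replicates reaching 60%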;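 note: luciferase light reporting Pax8 driven TPO promoter activity; plate controls were median of neutral control wells for no effect and mitoxantrone controls for full effect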
An asterisk follows results filed as active; ? = inconclusive; . = no result shown.

SMILES	CF NFkB block	LGR2 inh	EWS-Fli block	KKLEB cytotox	Shn3 inh set2	PAX8 inh HTS
CO[C@@H]1CN(C)C(=O)c2ccc(NC(=O)c3ccc(-c4ccccc4)cc3)cc2OC[C@@H](C)NC[C@H]1C	.	2	42	.	.	68*
CCCCc1ccc(NC(=O)C(=O)NCCN2CCN(Cc3ccc([N+](=O)[O-])cc3)CC2)cc1	1	21	24	-24	94*	1
COc1cc(OC)cc(C(=O)NNC(=O)c2ccc3ccccc3n2)c1	-2	-10	23	-13	9	53
O=C(Nc1ccc(Cl)cc1)Nc1cccc(C(=O)O)c1	-4	92*	82*	16	15	86*
O=C(NCc1ccccc1)C1Cc2c(-c3cccc(F)c3)ccnc2O1 (stereo unspecified)	38	10	67*	-18	15	55
O=C1c2cccc3cccc(c23)C(=O)N1Cc1cccnc1	-8	2	-2	-17	6	1
COc1ccccc1N(C)S(=O)(=O)c1ccc(C(=O)Nc2nccs2)cc1	-13	7	-10	-50*	-3	7
COC(=O)c1ccc(NC(=O)c2nc(S(=O)(=O)Cc3cccc(C)c3)ncc2Cl)cc1	85*	6	.	-101*	95*	26
C[C@H](CO)N1C[C@H](C)[C@H](CN(C)C(=O)[C@H](Cc2ccccc2)N(C)C)OCc2ccccc2-c2c(n(C)c3ccccc23)C1=O	.	-18	14	.	.	116*
COc1ccc2c3c(n(C)c2c1)[C@@H](CO)N(S(C)(=O)=O)CC31CCN(C(=O)c2ccccn2)CC1	.	-2	-5	.	.	.
C[C@H]1CCCCO[C@H](CN(C)C(=O)C2CCCCC2)[C@@H](C)CN([C@@H](C)CO)C(=O)c2cc(NS(=O)(=O)c3ccc(Cl)cc3)ccc2O1	.	0	54*	.	.	86*
C[C@@H]1CN([C@H](C)CO)C(=O)c2cc(NS(=O)(=O)c3ccc(Cl)cc3)ccc2O[C@@H](C)CCCCO[C@H]1CN(C)C(=O)Nc1ccccc1	.	4	-2	.	.	41
C[C@@H]1CN([C@H](C)CO)C(=O)c2cccc(NC(=O)Nc3ccc(F)cc3)c2O[C@H]1CN(C)Cc1ccccc1	.	31	15	.	.	4
C[C@@H](O)C#Cc1ccc2c(c1)O[C@H](CN(C)Cc1ccccc1)[C@@H](C)CN([C@@H](C)CO)S2(=O)=O	.	-1	15	.	.	.
COc1cc2c(cc1OC)C1Cc3ccc(OC)c(OC)c3CN1CC2 (stereo unspecified)	-8	7	.	-1	1	.
CN(C)c1ccc2c(c1)[C@@H]1C[C@@H](CC(=O)NCc3ccc(Oc4ccccc4)cc3)O[C@@H](CO)[C@@H]1O2	.	.	51*	.	.	86*
COc1ccc(NC(=O)Nc2ccc3c(c2)CC(=O)N([C@H](C)CO)C[C@H](C)[C@@H](CN(C)Cc2ccc(C(F)(F)F)cc2)O3)cc1	.	8	14	.	.	67*
C/C(=N\NC(=O)C(C)Oc1ccc([N+](=O)[O-])cc1)c1ccccn1 (stereo unspecified)	1	.	.	-9	83*	.
Cc1ccc(-c2ccc3c(c2)O[C@H](CN(C)Cc2cccnc2)[C@@H](C)CN([C@H](C)CO)S3(=O)=O)cc1	.	13	63*	.	.	.
C[C@@H]1CN([C@H](C)CO)C(=O)c2cc(NC(=O)c3ccccc3)ccc2O[C@@H](C)CCCCO[C@H]1CN(C)Cc1ccc(C(F)(F)F)cc1	.	39	17	.	.	99*
c1cncc(CNc2ncnc3ccc(-c4ccc5c(c4)OCCO5)cc23)c1	11	-37	-9	-5	-14	5
Cc1ccc(-c2ccc(C3[C@H]4CNC[C@@H]3N4S(=O)(=O)c3cccc(C)c3)cc2)cc1 (stereo partly specified)	.	-1	4	.	.	0
O=C1NC(=O)/C(=C/c2cccc([N+](=O)[O-])c2)N1	-16	-4	-2	5	-12	11
COc1ccc(-c2ccc([C@@H]3[C@@H](CO)N4C(=O)CN(Cc5ccc(F)cc5)C[C@@H]34)cc2)cc1	.	2	-1	.	.	14
O=C(OCCC12CC3CC(CC(C3)C1)C2)c1ccc(NCc2cc(O)ccc2O)cc1	21	-22	68*	-12	99*	56
SMILES	CF NFkB block	LGR2 inh	EWS-Fli block	KKLEB cytotox	Shn3 inh set2	PAX8 inh HTS
Cc1ccc(S(=O)(=O)N2CCOCC2)cc1NC(=O)CN1CCN(c2ccc(O)cc2)CC1	0	-13	3	17	-25	-20
COc1ccc(CN(C)C[C@@H]2OCCCC[C@@H](C)Oc3ccc(NC(=O)Nc4ccc(F)cc4)cc3C(=O)N([C@H](C)CO)C[C@H]2C)cc1	.	8	8	.	.	73*
Cc1ccc(Cn2c(=N)n(CC(=O)c3ccc([N+](=O)[O-])cc3)c3ccccc32)cc1	36	-11	.	-61*	9	.
C=CCn1c(COc2ccc(Cl)cc2)nnc1SCC(=O)Nc1ccc(S(N)(=O)=O)cc1	-2	35	-7	-8	-5	64*
N#C[C@@H]1[C@H](c2ccc(C#CC3CCCC3)cc2)[C@H](CO)N1C(=O)Nc1ccc(F)cc1	.	-7	-1	.	.	85*
CCN(C[C@@H]1N[C@H](CO)[C@@H]1c1ccc(C2=CCCC2)cc1)C(=O)c1ccccc1	.	-8	5	.	.	23
COC(=O)c1ccc(-c2nc(-c3cccs3)no2)cc1	0	84*	58*	-1	50	-56
COc1ccc(NC(=O)Nc2ccc3c(c2)C(=O)N([C@@H](C)CO)C[C@H](C)[C@H](CN(C)C(=O)C2CCCCC2)OCCCC[C@H](C)O3)cc1	.	-13	7	.	.	11
CCN(CC)S(=O)(=O)c1ccc(N/N=C/c2ccc(O)cc2)nc1	-11	-15	12	-1	13	9
O=C(C[C@H]1C=C[C@@H](NC(=O)C2CCOCC2)[C@@H](CO)O1)NCC1CC1	.	-14	-2	.	.	-2
C=CCCc1ccc(C#N)c(SCc2c(C(=O)OCC)c3cc(OC(C)=O)c(Br)cc3n2C)n1	6	.	.	5	89*	.
COc1cc(-c2c(-c3ccsc3)sc3ccccc23)cc(OC)c1OC	9	6	4	-6	4	11
Cc1ccc(S(=O)(=O)N(C)C[C@@H]2Oc3ccc(N(C)C)cc3CC(=O)N([C@@H](C)CO)C[C@@H]2C)cc1	.	1	-25	.	.	-4
CN1C(=O)c2cc(NC(=O)c3ccc(F)c(F)c3)ccc2OC[C@@H]2O[C@@H](CC(=O)N[C@H]3CCN(Cc4ccccc4)C3)CC[C@@H]21	.	3	-2	.	.	22
Cc1cccc(N2CCN(C(=S)Nc3ccc4nc(N5CCN(C)CC5)cc(C)c4c3)CC2)c1C	43	7	56*	-73*	85	5
C[C@H]1CN([C@@H](C)CO)C(=O)c2cccc(NC(=O)C3CCCCC3)c2O[C@@H]1CN(C)S(=O)(=O)c1ccc(F)cc1	.	-5	11	.	.	.
c1ccc(-c2cn(-c3ccccc3)c3[n+]2CCCS3)cc1	0	-3	14	1	76	13
O=C(Nc1cc(F)cc(F)c1)c1ccc(NCCc2ccccc2)c([N+](=O)[O-])c1	0	20	.	-5	-2	4
Cc1ccnc(N/C=C(/NC(=O)c2ccccc2)C(=O)NN)n1	5	-28	1	6	2	-12

Screening results (PubChem)
